{"source": "ChEMBL document CHEMBL3988442", "about": "“University of Dundee, Small-Polar-MMV Screening Library” (2021)", "note": "Among all 48,000 compounds or so, about 13,000 (27%) showed an effect of 50% or more. The list shows a part of the results."}
{"tested_on": "Wolbachia pipientis", "assay": "Anti-Wolbachia Cell-Based Screen", "type": "functional", "design": "scale not given: in the data most compounds retested in dose-response had high values", "conditions": "5 µM", "units": {"Percent Effect": "%"}}
{"smiles": "CCCN(C(=O)c1ocnc1C)C1CCCN(Cc2ccccc2)C1", "note": "(centres undefined)", "Percent Effect": -1.253}
{"smiles": "CCCc1nnc(NCCc2noc(C3CCC3)n2)o1", "Percent Effect": 108}
{"smiles": "CCc1noc(-c2cccc(OCC(=O)NC(C)C)c2)n1", "Percent Effect": 95.64}
{"smiles": "O=C(c1ccon1)N1CCc2ncnc(NCc3cccnc3)c2CC1", "Percent Effect": -8.818}
{"smiles": "CCOC(=O)CN1CCC2(CC1)CC(=O)c1ccc3ccccc3c1O2", "Percent Effect": 117.9}
{"smiles": "O=C(CC1CC1)NCc1cc(=O)n2c(n1)CN(Cc1ccoc1)CCC2", "Percent Effect": 68.76}
{"smiles": "CC(C)(C)NC(=O)Cn1cc(C(N)=O)c(-c2ccccc2)n1", "Percent Effect": 6.588}
{"smiles": "CS(=O)(=O)N1CCC2(CC1)CC(CC(=O)N1CCCC1)c1ccccc12", "note": "(centres undefined)", "Percent Effect": 5.675}
{"smiles": "NCC1Cc2cc(-c3cnccn3)cc(Cl)c2O1", "note": "(centres undefined)", "Percent Effect": 3.613}
{"smiles": "CC(O)CN1CCC(CNCc2c[nH]nc2C(C)(C)C)CC1", "note": "(centres undefined)", "Percent Effect": -0.09307}
{"smiles": "O=C(c1cccn2ccnc12)N1CCCN(c2cccnn2)CC1", "Percent Effect": -3.729}
{"smiles": "CC(=O)N1CCOC2(CCCN(C(=O)CCN3CCCCC3)C2)C1", "note": "(centres undefined)", "Percent Effect": -17.75}
{"smiles": "CCCN(CCc1ccccn1)C(=O)CCc1cnn(C)c1", "Percent Effect": 95.46}
{"smiles": "CC(C)c1cccc(-n2cc(O)c(C(=O)NCCCn3cccn3)n2)c1", "Percent Effect": -4.081}
{"smiles": "CC(=O)N1CCN(CC2CCOc3ccccc3C2)CC1", "note": "(centres undefined)", "Percent Effect": -15.11}
{"smiles": "Cc1ncccc1CNc1ccc(OCCO)nc1", "Percent Effect": -18.76}
{"smiles": "C1CCC(CSc2nnnn2C2CC2)OC1", "note": "(centres undefined)", "Percent Effect": -5.592}
{"smiles": "O=c1[nH]nc(CNCc2ccc(OC34CCCN(CC3)C4)cc2)[nH]1", "note": "(centres undefined)", "Percent Effect": 93.23}
{"smiles": "COc1ccc(N2CCC(NCc3csc(C(C)C)n3)CC2)cc1", "Percent Effect": -0.6873}
{"smiles": "CN1CCN(C(=O)C2(S(C)(=O)=O)CCCC2)Cc2ccccc21", "Percent Effect": -5.505}
{"smiles": "COCC1c2nnn(CC3CC3)c2CCN1C(=O)c1ccnnc1", "note": "(centres undefined)", "Percent Effect": -5.349}
{"smiles": "CN1CCN(C(=O)[C@H]2C[C@H]3[C@H](CCN3Cc3nccs3)O2)CC1", "Percent Effect": 108.2}
{"smiles": "CC(C)c1nccn1-c1cccc(C2CCCN2S(=O)(=O)N(C)C)n1", "note": "(centres undefined)", "Percent Effect": -5.176}
{"smiles": "O=C(O)C(F)(F)F.c1nc(COCC2CC2)c2n1CCCN(CC1CC1)C2", "Percent Effect": -4.563}
{"smiles": "CC(C)(C)NC(=O)COc1ccc(Oc2ccccn2)cc1", "Percent Effect": -9.446}
{"smiles": "Cc1ccn2ncc(C(=O)N3CCCC(c4noc(C)n4)C3)c2n1", "note": "(centres undefined)", "Percent Effect": 1.825}
{"smiles": "C[C@@H]1CN(S(=O)(=O)N2CCCC2)C[C@@]1(O)C1CC1", "Percent Effect": -6.629}
{"smiles": "COCC1CN(C(=O)COc2ccccc2)Cc2cn(C)nc21.O=C(O)C(F)(F)F", "note": "(centres undefined)", "Percent Effect": -8.714}
{"smiles": "CCOCCC(=O)N(C)c1ccc(F)c(Cl)c1", "Percent Effect": -4.782}
